Test results published in ChEMBL document CHEMBL3988442, “University of Dundee, Small-Polar-MMV Screening Library” (2021).
Screen size: about 48,000 compounds; about 13,000 (27%) showed an effect of 50% or more. The list shows a part of the results.

system: Wolbachia pipientis; assay: Anti-Wolbachia Cell-Based Screen; format: functional; design: scale not given: in the data most compounds retested in dose-response had high values; settings: 5 µM

Compound	Percent Effect
Cc1nn(C)c(C)c1C1CCCN1CC(=O)NC(C1CC1)C1CC1 (centres undefined)	8.112%
Cc1cc2nc(C(C)C)cc(N[C@H](C(N)=O)C(C)C)n2n1	-8.312%
CN(C)CCn1c([C@H]2CCCO2)cc2cccnc21	104.2%
CN(C)C(=O)N1Cc2ccccc2C2(CCN(C3CCOCC3)CC2)C1	-2.498%
Cc1cccc(OCCCN2CCC(N(C)Cc3noc(C)n3)C2)c1 (centres undefined)	112.7%
FC(F)(F)CCc1ccnc(N2CCN(Cc3ccccn3)CC2)n1	5.215%
Cc1noc(CN(C)C(=O)c2n[nH]c(N)c2-c2ccccc2)n1	101.7%
Cc1nsc(NC(=O)NC2CCCN(C)C2)n1 (centres undefined)	-12.87%
Cc1cnn(CC2CCCN2C(=O)c2n[nH]c(=O)c3ccccc23)c1 (centres undefined)	115%
O=C(C1CCN(c2ncnc3cccc(F)c23)CC1)N1CCCC1	-3.07%
O=C(Cn1ccc2ccc(Br)cc21)NC[C@@H]1CCCN2CCCC[C@H]12	19.6%
CCc1oc(C(=O)NC(C)c2ncn[nH]2)cc1CN1CCCC1 (centres undefined)	82.75%
CC(C(=O)NCc1ccnc(Oc2ccc(F)cc2)c1)n1cncn1 (centres undefined)	-19.79%
CC(=O)N1CCN(Cc2nnc(C(C)(C)C)o2)CC1	-8.386%
CS(=O)(=O)NC[C@H]1Cn2c(-c3ccccc3)cnc2CO1	-16.47%
Cc1ccsc1-c1nccn1CCS(C)(=O)=O	-15.8%
COC(=O)CN(C(=O)c1ccc(Cl)cn1)c1cccc(F)c1	-0.7063%
O=C(NCCc1c[nH]cn1)C1CCCN(C2CCOCC2)C1 (centres undefined)	-7.633%
Cc1n[nH]cc1CNCC(c1cccc(F)c1)N(C)C (centres undefined)	-5.12%
O=C(CSc1ccc2c(c1)OCCO2)NS(=O)(=O)c1cccnc1	7.646%
Cc1nc2cc(C(=O)N3C[C@@H](NS(C)(=O)=O)[C@H](C(C)C)C3)ccc2[nH]1	-4.009%
O=C(O)C(F)(F)F.O=C([C@H]1C[C@H]2OCC[C@H]2N(CC2CCOCC2)C1)N1CCCC1	10.32%

Compound	Percent Effect
O=C(COC[C@]12COC[C@H]1CN(C1CCC1)C2)N1CCCC1.O=C(O)C(F)(F)F	91.79%
CCCc1nn(C2CCN(C3CC3)C2=O)c(=O)o1 (centres undefined)	-0.5192%
O=C(O)c1nnn(Cc2cccc(C(F)(F)F)c2)c1-c1cccnc1	14.53%
OC(CN1CCN(CC(F)F)CC1)c1ccc(Br)cc1 (centres undefined)	2.807%
CCOC(=O)c1sc(NC(=O)CN2C(=O)CCC2=O)c(C#N)c1C	132.7%
CCn1cc2c(n1)CN(Cc1ccc(C)o1)CC2COCC1CC1.O=C(O)C(F)(F)F (centres undefined)	26.1%
CSc1ccc(CNCCS(=O)(=O)N2CCOCC2)cc1	-30.29%
COc1cccc2c1ccn2CCNC(=O)C(C)C	18.92%
COCC(=O)N1C[C@@H](O)[C@H](N2CCN(c3ccccc3)CC2)C1	143.5%
CC(=O)N(C)c1nc(CN2CCN(Cc3nccn3C)CC2)cs1	-41.34%
Cc1ccc(CNCCOc2ccc(S(C)(=O)=O)cc2)cc1	14.5%
Cn1nccc1C(=O)NC(C)(C)c1noc(C(C)(C)C)n1	27.22%
COc1ccc(CN2CCCCCC2c2cccs2)c(O)c1 (centres undefined)	114.4%
O=C(O)C(F)(F)F.O=C(c1ccc(F)cc1)N1C[C@@H]2OCCN(c3ncccn3)[C@@H]2C1	-10.32%
CCn1cc(S(=O)(=O)Nc2nc3c(s2)CC(C)CC3)cn1 (centres undefined)	98.13%
CN(C)c1ccc(C(=O)N2CCCC2c2cnn(C)c2)cn1 (centres undefined)	96.67%
CC(=O)N1CCO[C@@H]2CN(Cc3cccc(Cl)c3)C[C@@H]2C1.O=C(O)C(F)(F)F	105.7%
O=C(NC1CC1)N1CCc2ccc(=O)n(CCN3CCCC3)c2CC1.O=C(O)C(F)(F)F	-8.445%
O=C(Cn1cccnc1=O)NCC1Cc2ccccc2O1 (centres undefined)	-8.588%
CC(C)(C)OCCN(Cc1cccc(O)c1)C1CCC(O)CC1 (centres undefined)	-0.1894%
O=C(CCN1CCOC(Cn2cccn2)C1)NC1CCCCC1 (centres undefined)	137.8%
COc1cccc(COCC(=O)N2CCCC(c3cc(C)[nH]n3)C2)c1 (centres undefined)	9.679%

Compound	Percent Effect
COc1ccc(-c2c[nH]c(C3CC(=O)N(CC(C)C)C3)n2)cc1 (centres undefined)	-5.236%
COCCC(=O)N(C)CCC1=CCN(C)CC1	102.2%
O=C([C@H]1COC[C@H]2CN(c3ccncn3)C[C@H]21)N1CCCC1	-2.247%
CC(C)(C)c1cn2nc(N3CCCC3Cn3cncn3)sc2n1 (centres undefined)	-4.327%
O=C1N(C2CCOCC2)CCCC12CCN(c1ncccc1Cl)C2 (centres undefined)	119%
COc1ccc(/C=C/CN2C[C@H]3CC[C@@H]2CN(S(=O)(=O)N(C)C)C3)cc1	13.82%
CCc1c(C)nc2cc(C3CCN(Cc4ccc(F)cc4)C3)nn2c1O (centres undefined)	99.62%
CN(C)CC1CN(C(=O)NCc2ccccc2)Cc2nccn2C1.O=C(O)C(F)(F)F (centres undefined)	-13.89%
O=C(c1cncc(N2CCC3(CCCNC3)C2)n1)N1CCCC1 (centres undefined)	43.3%
CC(C)(C)OC(=O)NC1CCCN(Cc2cccc(O)c2)C1 (centres undefined)	-3.79%
O=C(NCCN1CCCCC1=O)C1CCC(=O)N(C2CCCC2)C1 (centres undefined)	-13.2%
CCC1(CO)CCCN(C(=O)c2cc(COc3ccccc3F)[nH]n2)C1 (centres undefined)	110.4%
CN1C(=O)CCCC12CCCN(C(=O)c1cccc(C(F)(F)F)c1)C2 (centres undefined)	112.4%
CC(C)[C@]1(O)CN(C(=O)CNC(N)=O)C[C@H]1C	90.92%
O=C(Cc1ccc2c(c1)CCO2)N1CCN(c2cnccn2)CC1	-10.75%
CCCS(=O)(=O)N1CCN(c2cc(-n3ccnc3)nc(C)n2)CC1	-9.543%
Cc1nc(N)sc1C(=O)N1CCCC(COc2ccc(F)cc2)C1 (centres undefined)	-20.41%
Cn1ccnc1CN(CCO)C(=O)c1cc2ccccc2o1	4.663%
O=C(C1CCCC1)N1CC[C@]2(O)CCN(Cc3ncccn3)C[C@@H]2C1	-5.051%
O=C(O)C1CCCN(c2nc3c(-c4ccccc4)csc3c(=O)[nH]2)C1 (centres undefined)	5.88%
